For 20 sequences, sensor-assay potency score (higher = more potent) results are on record in the OligoGym collection.
Further: reference of the scale not given here.

For one experiment, the target named is RBM15B. In words: pooled miR-30 sensor sort-seq; sequence = guide strand. The settings on record: shRNA.
In turn, TTGACGTGATCAATGGTCCGAA yielded a sensor-assay potency score (higher = more potent) of 0.476.

On to TTGCTGAGGGAGTTGCTGCTGG, for which the sensor-assay potency score (higher = more potent) is -0.717.

Regarding TAAGAGGACCGCATAGCCGTTG, the sensor-assay potency score (higher = more potent) is -0.808.

In the case of TATAGGCAAAGCTATCTCCTTT, the sensor-assay potency score (higher = more potent) is -0.598.

Turning to TTTTTCAACACCAGAAGCCCAT, the sensor-assay potency score (higher = more potent) is 0.0926.

On to TTTGACGTGATCAATGGTCCGA, for which the sensor-assay potency score (higher = more potent) amounted to 0.695.

TTTTGTGACACAAACATGACGC gave a sensor-assay potency score (higher = more potent) of 0.652.

The sequence TGTGACACAAACATGACGCTGG gave a sensor-assay potency score (higher = more potent) of 0.96.

The sequence TCGTGTGACCTCGTCAAGCTTG gave a sensor-assay potency score (higher = more potent) of -1.02.

TTTAAAATAACTGCTTTTGTGA displayed a sensor-assay potency score (higher = more potent) of -0.54.

With TTGTGACACAAACATGACGCTG, the sensor-assay potency score (higher = more potent) is -1.03.

The next experiment deals with RBM28. The description is as above. To be noted: shRNA.
In the case of TCCACTAGTAGCACTCAGCAGC, the sensor-assay potency score (higher = more potent) is -1.24.

TTGTCATCTACAGCCTTTGGGA returned a sensor-assay potency score (higher = more potent) of -0.978.

TTTTGAACTGAACAAAACCAAA had a sensor-assay potency score (higher = more potent) of -1.7.

For TTTTCCTAGATACCTGCTCGGA, the sensor-assay potency score (higher = more potent) is -0.748.

The sequence TTTTGTTTGAGACTTGCACAGC displayed a sensor-assay potency score (higher = more potent) of -0.43.

With TTGGTCTGGAACCCGGTCCATG, the sensor-assay potency score (higher = more potent) is -1.16.

For the sequence TTATATTGTTCGACCAGCTGGT, the sensor-assay potency score (higher = more potent) turned out to be 0.168.

TTGCACAGCTTTATCCTCTTGC showed a sensor-assay potency score (higher = more potent) of 0.184.

TTTCTTGGCAACAGTCACGTTG displayed a sensor-assay potency score (higher = more potent) of -0.362.
